Test results reported in PubChem BioAssay (NCATS).
“And” between values parts separate entries of the source, which are not always exact repeats. Identical values can stand only once. Inconclusive results are not listed. A call without a number means that no potency is given here. The source made the active and inactive calls. Calls follow the shape of the dose curve; as a rule, active = well fitted inhibition curve with a large enough effect in the signal ratio, with a control signal flat (not every such curve was filed as active); inconclusive = small, poorly fitted or top-dose-only effect, or effect the other way, or a change in a side signal; inactive = flat fitted curve, though single readings scatter; the % refers to the signal ratio.

target: Peroxisome proliferator-activated receptor gamma (Homo sapiens) (UniProt P37231); assay: qHTS assay for small molecule antagonists of peroxisome proliferator-activated receptor gamma signaling (AID 588537); conditions: HEK293 PPARg-UAS-bla, beta-lactamase ratio, antagonist mode; series mostly up to 76.8 µM
Sequence (P37231 whole entry, looked up): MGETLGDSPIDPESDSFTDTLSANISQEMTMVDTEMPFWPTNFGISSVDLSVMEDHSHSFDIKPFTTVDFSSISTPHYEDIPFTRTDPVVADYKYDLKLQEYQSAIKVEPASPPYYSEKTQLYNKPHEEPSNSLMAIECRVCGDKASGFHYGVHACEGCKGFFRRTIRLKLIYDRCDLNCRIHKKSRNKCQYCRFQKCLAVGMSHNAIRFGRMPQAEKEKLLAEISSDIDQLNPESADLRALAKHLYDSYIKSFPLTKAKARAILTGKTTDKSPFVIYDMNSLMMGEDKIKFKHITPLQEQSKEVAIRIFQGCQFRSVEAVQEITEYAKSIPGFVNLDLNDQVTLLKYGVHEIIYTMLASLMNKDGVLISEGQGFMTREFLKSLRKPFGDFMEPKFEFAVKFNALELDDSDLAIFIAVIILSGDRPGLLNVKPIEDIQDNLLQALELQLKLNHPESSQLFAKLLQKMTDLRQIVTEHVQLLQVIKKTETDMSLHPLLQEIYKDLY
Excerpt: NIH Chemical Genomics Center [NCGC]
U.S. Environmental Protection Agency [EPA]
National Institutes of Environmental Health Sciences [NIEHS]
National Toxicology Program [NTP]
The Peroxisome proliferator-activated receptors (PPARs) are lipid-activated transcription factors of the nuclear receptor superfamily with three distinct subtypes namely PPAR alpha, PPAR delta (also called PPAR beta) and PPAR gamma. All these subtypes heterodimerizes with Retinoid X receptor (RXR) and these heterodimers regulate transcription of various genes. PPAR-gamma (glitazone receptor) ligands have been used in the treatment of type 2 diabetes and dyslipidaemia. It is involved in the regulation of glucose and lipid metabolism. PPAR-gamma activates certain genes like Paraoxonase 1 which is responsible for hydrolyzing organophosphates. PPAR-gamma ligands may also be therapeutically important in the treatment of coronary artery disease, obesity and cancer and atherosclerosis.
NCGC Assay Protocol Summary
Using a beta-lactamase reporter-gene under control of Peroxisome Proliferator-Activated-gamma (PPAR-gamma) response element, a cell-based assay [GeneBLAzer PPAR-gamma-UAS-bla assay developed by Invitrogen] was used to measure PPAR-gamma ligands signaling. GeneBLAzer PPAR-gamma-UAS-bla-HEK293 cells were used with assay medium containing 1% charcoal/dextran treated FBS. The assay was performed in clear bottom black Greiner 1536-well plates. Library compounds were measured for their ability to inhibit the reporter gene activity. Compounds were screened in a titration series in 1536-well format. The fluorescence intensity (405 nm excitation, 460/530 nm emission) was measured using an EnVision plate reader. Data was normalized relative to Rosiglitazone control (50 nM, 100%), and DMSO only wells (basal, 0%). Concentration-response titration points for each compound were fitted to the Hill equation yielding concentrations of half-maximal inhibition (IC50) and maximal response (efficacy) values.
qHTS protocol for PPAR-gamma beta-lactamase assay in antagonist mode
[Step] [Parameter] [Value] [Description]
1. Reagent; 5 uL; 3000 cells/well
2. Incubation; 37 C for 6-6.5 hrs
4. Controls (GW9662, PPAR-gamma antagonist); 23 nL,
5. Agonist (Stimulator); 1uL; Rosiglitazone at 50 nM (final) concentration
6. Incubation; 37 C for 16 hrs
7. Detection reagent; 1 uL of CCF4-dye
8. Incubation; RT for 2 hrs
9. Detection; Fluorescence; Envision plate reader

Structure (SMILES) | Potency
CCOP(=S)(OCC)SCSCC | inactive
c1ccc2c(c1)-c1cccc3cccc-2c13 | inactive
CC(=O)[C@H]1CC[C@H]2[C@@H]3CCC4=CC(=O)CC[C@]4(C)[C@H]3CC[C@]12C | inactive
C[C@H]1O[C@H](OC2[C@@H](O)[C@@H](O)C(O)[C@H](O)[C@H]2O)[C@@H](N)C[C@@H]1N=C(N)C(=O)O (stereo partly drawn) | inactive
Cc1ccccc1O | inactive
c1ccc(Nc2cccc3ccccc23)cc1 | 39.8 µM (active) and 44.7 µM (active)
CC(C)COC(=O)c1ccccc1C(=O)OCC(C)C | inactive
CC(C)OC(=O)Nc1ccccc1 | inactive
CCCCOP(=O)(O)OCCCC | inactive
C[C@@H]1Cc2c(Cl)cc(C(=O)N[C@@H](Cc3ccccc3)C(=O)O)c(O)c2C(=O)O1 | 2 µM (active)
COC1=CC(=O)OC(CCc2ccc3c(c2)OCO3)C1 (stereo not drawn) | inactive
COC(=O)c1ccccc1C(=O)OC | inactive
Cc1ccc2cc3c(ccc4ccccc43)c3c2c1CC3 | inactive
